The values that follow come from ChEMBL document CHEMBL4888484, “Replenishing the malaria drug discovery pipeline: Screening and hit evaluation of the MMV Hit Generation Library 1 (HGL1) against asexual blood stage Plasmodium falciparum ,using a nano luciferase reporter read-out” (2022).

By % Inhibition is commonly meant the drop in the measured response relative to a control, in per cent.

SMILES strings stand for the structures. Out of some 150,000 compounds screened, about 540 (0.36%) showed an effect of 50% or more. Many of the other results were omitted from the sample, so strong results are more common in it than they were.

The assay has as its system Plasmodium falciparum. As to the kind of experiment: Primary screen in NF54 nanoGlo assay, in single point, at 2uM, 72h; a lower Z score goes with more inhibition. In kind it is functional, Erythrocyte. Particulars: timepoint 72 hour.
For `CCn1nccc1C=C(C)c1ncccn1`, the “% Inhibition” value is 1% and the Z score is given as -0.23.
For the molecule `Cc1ccc(NCc2n[n+](CC(=O)c3ccccc3)c3n2CCCCC3)cc1`, the “% Inhibition” value worked out at -40% and the Z score is on record as 4.69.
For `COCCCNC(=O)c1ccc(CN2C(=O)CCn3nccc32)cc1`, in that order: 13% and -1.46.
For `CC(C)(C)OC(=O)N1CCC[C@@H]1CNC1CC1`, in that order: -7% and 0.86.
Taken in the same sequence, the figures for `CCNC(=O)N[C@H]1CCN(C2CCCCCC2)C1` were 1% and -0.09.
`C/C=C(\C)C(=O)N1CCC(N2CCC(C(=O)N3CCCC3)CC2)CC1`: the “% Inhibition” value is reported as -12% and the Z score came out at 1.74.
Taken in the same sequence, the figures for `C[C@H](O)CN1CCN(Cc2cn3ccccc3c2C#N)CC1` were -13% and 2.38.
As for `O=C(Cn1nnc2ccccc21)N(Cc1cccnc1)C1(C(=O)Nc2ccc3c(c2)OCO3)CCCC1`, the “% Inhibition” value is reported as 5% and the Z score is reported as -0.59.
Taken in the same sequence, the figures for `Cc1ccc(-c2cc(C(=O)NC3CC3)nn2C)cc1` were -10% and 1.31.
Taken in the same sequence, the figures for `COc1ccc2cc(-c3nc(CCN(C)C(=O)c4cccc(Cl)c4)no3)[nH]c2c1` were -9% and 1.75.
`Cn1c(-c2ccccc2)cn2cc(-c3ccc(Cl)cc3)nc12`: the “% Inhibition” value is recorded as 54% and the Z score is reported as -1.03.
Taken in the same sequence, the figures for `CCc1nnc(-c2[nH]c(C)c(S(=O)(=O)Nc3cccc(Cl)c3)c2C)o1` were -5% and 0.66.
For `CCOc1cc(-c2cc(-c3ccccc3O)nc3ccc4ccccc4c23)cc(Br)c1O`, in that order: 82% and -8.45.
In the case of `Cc1ccc(S(=O)(=O)c2c(NS(=O)(=O)c3ccccc3)n(CCc3ccccc3)c3nc4ccccc4nc23)cc1`, the “% Inhibition” value is recorded as 99% and the Z score is recorded as -11.17.
Taken in the same sequence, the figures for `CCOc1ccc2nc(CN(Cc3cnn(C)c3)C3CC3)ccc2c1` were -7% and 1.15.
Taken in the same sequence, the figures for `CC(C)(C)n1nc2nc(N3CCCC3)nc(-c3ccc(F)c(Cl)c3)c2c1N` were -2% and 0.26.
Taken in the same sequence, the figures for `Cc1cccc(OCCN2C(=O)N[C@@]3(CCCCc4ccccc43)C2=O)c1` were 4% and -0.78.
Regarding `COc1cc2c(cc1OC)CN(C(=O)c1ccc(N3CCOCC3)nc1)CC2`, the “% Inhibition” value is 2% and the Z score worked out at -0.32.
Taken in the same sequence, the figures for `COc1ccc(-c2cc(C(=O)N[C@H]3CCN(c4ccc(=O)n(C)n4)C3)c(C)n2C)cc1` were 67% and -11.23.
For `COc1ccc(C(=O)N(Cc2ccc(OS(=O)(=O)c3ccc(F)cc3)cc2)C(C)C)c(OC)c1`, in that order: -14% and 1.5.
For `O=C(NCc1ccc(-n2cncn2)nc1)c1ccncc1`, the “% Inhibition” value was -19% and the Z score is listed as 1.67.
For the molecule `Brc1ccc(-c2nc(Cn3ccnn3)co2)cc1`, the “% Inhibition” value was determined as -11% and the Z score is given as 1.68.
For `Cc1cnccc1NCCNCc1ccnc(C(C)C)n1`, in that order: -15% and 1.39.
With `C[C@H](CCO)NCc1sccc1Cl`, the “% Inhibition” value was 5% and the Z score is -0.62.
Taken in the same sequence, the figures for `O=C(Nc1cnc(-n2ccnc2)nc1)c1ccc(F)cc1` were -18% and 2.84.
For the molecule `O=C(NC1CCC(N2C(=O)CCC2=O)CC1)C1CC1C1CCCCC1` (stereo not given), the “% Inhibition” value was -7% and the Z score is reported as 0.72.
For `Cc1cc2c(NC(=O)N(Cc3ccsc3)CC(C)C)cccc2nn1`, in that order: -6% and 1.12.
Turning to `CC[C@@H](CNc1cc(NC2CC2)ncn1)C(=O)O`, the “% Inhibition” value worked out at -7% and the Z score is 1.58.
Taken in the same sequence, the figures for `CC[N+](CC)(CC(=O)OC1CC2CCC1(C)C2(C)C)CC(=O)OC1CC2CCC1(C)C2(C)C` (stereo not given) were 77% and -8.45.
Turning to `OC[C@H]1CCN(c2ccnc3cc(Cl)ccc23)C[C@@H]1O`, the “% Inhibition” value was -1% and the Z score amounted to 0.17.
As to `Cc1ccc(S(=O)(=O)c2c(N)n(-c3ccc4c(c3)OCCO4)c3nc4ccccc4nc23)cc1`, the “% Inhibition” value was 6% and the Z score was found to be -0.5.
Taken in the same sequence, the figures for `CC(NC(CC1CCC1)c1ccccc1)c1cn(C)nn1` (stereo not given) were 6% and -0.82.
Consider `OC[C@H]1CCCN(CCNc2ccc3cc(Cl)ccc3n2)C1`, for which the “% Inhibition” value was 12% and the Z score amounted to -1.36.
Taken in the same sequence, the figures for `CN(Cc1ccc2cc(O)ccc2c1)C[C@H]1CCCCO1` were 8% and -0.87.
Taken in the same sequence, the figures for `O=C(NC[C@H](O)c1cccnc1)c1ncoc1C1CC1` were -7% and 0.94.
Regarding `O=C(NCC1(c2ccccc2)CCCCCC1)N1CCO[C@@H](CO)C1`, the “% Inhibition” value is listed as -5% and the Z score is 0.59.
In the case of `COc1c[nH]c(C(=O)NC2CCCC2)cc1=O`, the “% Inhibition” value came out at -5% and the Z score is reported as 0.85.
For `Cc1ccc(NC(=O)c2cccc(F)c2)c(-c2nc3ccccc3nc2O)c1`, the “% Inhibition” value is given as -15% and the Z score was 1.64.
As to `Cn1c(=O)c2c(-c3ccc(Cl)cc3)n(-c3cccc4cccc(N)c34)cc2n(C)c1=O`, the “% Inhibition” value worked out at 96% and the Z score was found to be -11.21.
For `Cc1ccc(C(=O)c2nocc2C(=O)c2cccnc2)cc1`, the “% Inhibition” value is reported as 1% and the Z score is -0.19.
